Screen size: about 92,000 compounds; about 1,200 (1.3%) were called active. For the sample, actives were picked, then their nearest neighbours and some compounds at random. A number with no mark means an inactive call.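 How the source made its calls: active means activation above the mean of all tested compounds plus 3 SD (cut at about 9.5% in these data); inactive means the rest.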
Test: TTR transcription activators in neuroblastoma reporter cells, primary screen, cell-based, luminescence, SH-SY5Y, TTR promoter Gaussia luciferase (AID 1117267);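 further: cells exposed to compounds for one day before reading; 0% = median of all test compound wells on the plate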
Conditions: at 16.7 µM, stronger effect = higher value, 100% = recombinant luciferase protein wells

| Compound | activation |
| --- | --- |
| COc1ccc(NS(=O)(=O)c2ccc(C(=O)Nc3c(C)n(C)n(-c4ccccc4)c3=O)cc2)cc1 | -1.99% |
| O=C(C1=C(O)C(=O)N(CCOCCO)C1c1ccccn1)c1cccs1 (configuration not stated) | -0.44% |
| CC1CCN(CCC(=O)Nc2ccccc2)CC1 | 0.42% |
| O=C(CN1CCOCC1)Nc1c(Cl)cc(Cl)cc1Cl | -1.15% |
| CC(=O)Nc1ccc(N2C(=O)CC(Sc3nccc(C)n3)C2=O)cc1 (configuration not stated) | -1.45% |
| O=C(CSc1nc2cccc(F)c2c(=O)n1-c1ccccc1)Nc1ccc2c(c1)CCC2 | -1.17% |
| O=c1ccn([C@@H]2O[C@H](CNS(=O)(=O)c3cc4ccccc4s3)[C@@H](O)[C@H]2O)c(=O)[nH]1 | -0.41% |
| O=C1CCN(Cc2ccc([N+](=O)[O-])cc2)CCN1[C@H](CO)Cc1ccccc1 | -6.98% |
| O=C1c2cccc(OCC(=O)N3N=C(c4cccs4)CC3c3ccc(F)cc3)c2CCN1Cc1ccccc1 (configuration not stated) | 11.2% (active) |
| COc1ccc(CN2CN(C3CCCC3)CSC2=S)cc1 | -1.82% |
| CCOc1ncccc1C(=O)N(C)CC(=O)Nc1ccc(F)cc1 | 4.43% |
| COc1ccc2[nH]c3c(=O)n(Cc4ccco4)cnc3c2c1 | 1.08% |
| Cc1cn(C2CC(O)C(CO)O2)c(=O)n(CCCc2ccccc2)c1=O (configuration not stated) | 1.94% |
| COc1cc2c(cc1CNC[C@H]1O[C@@H](n3cnc(C(N)=O)n3)[C@H](O)[C@@H]1O)OCO2 | 1.81% |
| CSCCC(c1nnnn1Cc1ccccc1)N1CCN(C/C=C/c2ccccc2)CC1 (configuration not stated) | -2.08% |
| COc1cc(/C=N/N2CCN(c3ccccc3)CC2)ccc1OC(C)=O | 1.16% |
| N#Cc1cccc(CN2CCC(=O)N(CCO)CC2)c1 | 14.7% (active) |
| CC(NC(=O)CCCC1CCCCC1)c1ccc(S(N)(=O)=O)cc1 (configuration not stated) | -0.93% |
| O=C(O)C1OC(C(=O)O)C2C1C(F)(F)C2(F)F (configuration not stated) | 15.5% (active) |
| COC[C@@H]1CCCN1c1ccc2c(c1)O[C@H](C)CCN(C1CC1)S2(=O)=O | 1.42% |
| O=C(Nc1cc(Cl)cc(Cl)c1)OCCN1CCCC12CCC(c1ccccc1)CC2 (configuration not stated) | 1.93% |
| O=C(Nc1nncs1)c1cccc(S(=O)(=O)N2CCCCC2)c1 | 0.77% |

| Compound | activation |
| --- | --- |
| CC(C)N(C(=O)[C@H]1C[C@H](CC(=O)NCCC2=CCCCC2)C(=O)N2CCc3c([nH]c4cc(CCC(=O)N(C)C)ccc34)[C@]12C)C(C)C | -0.83% |
| CCOC(=O)c1cc(C(=O)Nc2ccc(S(=O)(=O)Nc3ccc(OC)cc3)cc2)nn1C | -1.23% |
| COC(=O)c1cnn2c(C(F)(F)F)cc(-c3ccco3)nc12 | 10.2% (active) |
| Cc1ccccc1Nc1c([N+](=O)[O-])ccc2nonc12 | -2.33% |
| O=c1ccnc(Nc2ccc(Cl)cc2)[nH]1 | 1.51% |
| O=C(CN1C(=O)CC(c2ccccc2)S(=O)(=O)c2ccccc21)NC1CCCC1 (configuration not stated) | 4.27% |
| O=C(O)Cn1c(Cc2ccccc2)nc2ccccc21 | 20.6% (active) |
| COCCn1c(SCC(=O)N2CCCCCC2)nc2c(c1=O)SCC2 | 0.25% |
| Cc1cccc(C(=O)OC(C)CN2CCCC2)c1 (configuration not stated) | 2.07% |
| FC(F)(F)c1cc(-c2ccco2)nc(N2CCOCC2)n1 | 2.59% |
| COc1ccc(NC(=O)CCC(=O)N2CCN(S(=O)(=O)c3ccc(C)cc3)CC2)c(OC)c1 | 2.84% |
| COc1ccc(C(CNC(=O)c2ccc(S(=O)(=O)Nc3ccccc3C)cc2)N2CCOCC2)cc1 (configuration not stated) | 0.05% |
| COc1cccc(-c2cnc(C(O)c3ccccc3OC)[nH]2)c1 (configuration not stated) | 9.73% (active) |
| O=C(Nc1ccc(C(=O)O)cc1)/C(=C\c1ccccc1)NC(=O)c1ccc(Br)cc1 | 0.53% |
| C=CCN(Cc1nc(-c2cc(OC)c3c(c2)OCO3)oc1C)C1CCS(=O)(=O)C1 (configuration not stated) | -0.47% |
| Cc1nc2c(-c3ccc(F)cc3)c(C)nn2c(C)c1CCC(=O)N1CCN(c2ccccn2)CC1 | 1.67% |
| O=C(Cc1ccccc1)Nc1cccc(NC(=O)c2ccccc2)c1 | -1.17% |
| O=S(=O)(Nc1ccccn1)c1cccc(S(=O)(=O)c2ccc(Cl)cc2)c1 | 1.15% |
| Cc1ccsc1C(=O)OCC(=O)NCCc1ccccc1 | 2.82% |
| COc1ccc2c(c1)O/C(=C\c1ccccc1O)C2=O | -0.14% |
| CCN(CC)S(=O)(=O)c1ccc(C(=O)N2CCN(C3=NS(=O)(=O)c4ccccc43)CC2)cc1 | -0.96% |
| Cc1c(NC(=O)C(=O)N/N=C/c2cccs2)c(=O)n(-c2ccccc2)n1C | -1.22% |

| Compound | activation |
| --- | --- |
| O=C(O/N=C(/c1ccccc1)c1ccncc1)c1ccccc1[N+](=O)[O-] | -1% |
| CCOC(=O)N1CCN(S(=O)(=O)c2ccc(-n3cnnn3)cc2)CC1 | -1.92% |
| COC(=O)[C@]12C[C@H](CC(=O)NCc3cccs3)C(=O)N(CCc3ccc(OC)c(OC)c3)C1=C[C@H](C(C)C)O[C@@H]2C1CC1 | -0.36% |
| CCOc1ccc(C(=O)NCC(=O)N2CCN(c3ccc(C(F)(F)F)cn3)CC2)cc1 | 0.73% |
| COc1cccc(OC)c1C(=O)OCC(=O)/C(C#N)=C(\C)N | -0.74% |
| Cn1c(=O)c2cc(S(=O)(=O)NCCC(=O)Nc3ccc(F)cc3F)ccc2n(C)c1=O | 0.89% |
| Cc1ccc(-n2c(SCC(=O)Nc3ccc4c(c3)OCO4)nnc2-c2ccccn2)cc1 | -2.71% |
| CCCCCCNS(=O)(=O)c1ccccc1Br | -0.76% |
| CCOc1ccc(N=C2NC(=O)S/C2=C\c2ccc(O)cc2)cc1 | 11.2% (active) |
| O=C1CC(N2CCN(c3ccc(F)cc3)CC2)C(=O)N1c1ccccc1 (configuration not stated) | 0.86% |
| CCC(C)C(=O)Nc1cc([N+](=O)[O-])ccc1Cl (configuration not stated) | 0.38% |
| C(#CCN1CCOCC1)CCCN1CCOCC1 | 0.16% |
| Cc1nc(N2CCOCC2)sc1C(=O)NN | -0.39% |
| N#Cc1ccc(CSc2nnc3ccccn23)cc1 | -0.39% |
| Brc1ccc(-c2csc(N/N=C/c3cccnc3)n2)cc1 | -4.96% |
| Cn1cc(CN2CCCC(CO)C2)c(-c2ccc(Oc3ccccc3)cc2)n1 (configuration not stated) | 11.1% (active) |
| O=C(NCCCNC(=O)c1ccccc1Cl)c1cnccn1 | 17.1% (active) |
| O=c1[nH]cccc1-c1nc2ccccc2n1Cc1ccc(Cl)cc1 | 1.33% |
| Cc1c(C#N)c(NC(=O)c2ccccc2)n(Cc2ccccc2)c1C | 10.7% (active) |
| O=C(c1ccc(Cl)c(Cl)c1)N1CCCC1 | 4.23% |
| N#Cc1ccc(CSc2nnc(-c3ccccn3)n2-c2ccc(Cl)cc2)cc1 | 28% (active) |
| O=C(c1cccc(S(=O)(=O)N2CCCCCC2)c1)N1CCN(Cc2ccccc2)CC1 | -0.07% |

| Compound | activation |
| --- | --- |
| Cc1cccc(N2C(=O)CC(SC(N)=Nc3ccccc3)C2=O)c1 (configuration not stated) | 11.1% (active) |
| COc1cc(NS(=O)(=O)c2ccc(NC(=O)c3ccc([N+](=O)[O-])cc3)cc2)ncn1 | -0.02% |
| COc1cc2c(=O)n(C)c3ccccc3c2cc1OC | -0.16% |
| N#Cc1ccc(/C=C2\CCn3c2nc2cc(C(=O)O)ccc2c3=O)cc1 | -0.49% |
| CCOC(=O)c1c(-c2ccccc2)oc2ccc(OCC(=O)NN)cc12 | 3.27% |
| O=C(CCC1CCN(C(=O)c2cccc(Cl)c2F)CC1)Nc1ccccc1 | -1.31% |
| OC(c1ccccc1)(c1ccccc1)C1CCN(CCCOc2ccccc2)CC1 | -2.2% |
| CCCCOCCCNC(=O)C[C@H]1C[C@@]2(C(=O)OC)C(=C[C@H](C(C)(C)C)O[C@@H]2C)N(CCc2ccc(OC)c(OC)c2)C1=O | 14.6% (active) |
| CC(=O)c1c(C)[nH]c(C(=O)COc2ccc3c(C)cc(=O)oc3c2)c1C | 11.5% (active) |
| Clc1ccc(Nc2ncnc3c2nnn3Cc2ccccc2)cc1 | -0.95% |
| C=C(C)CNC(=S)N/N=C/c1ccccc1OCC(=O)O | 8.68% |
| COC(=O)C1CCN(C(=O)c2ccc3oc(Cc4ccc(Cl)cc4)nc3c2)CC1 | -1.37% |
| Cc1cc(C(=O)CSc2nc(N)cc(=O)[nH]2)c(C)n1Cc1ccco1 | 0.58% |
| Cc1nc2nc(C)c(CCC(=O)N3CCN(c4ccccc4)CC3)c(C)n2n1 | 25.8% (active) |
| O=C(CSc1n[nH]c(-c2cccnc2)n1)Nc1ccc(Cl)cc1 | -0.75% |
| O=C(CCC(=O)c1cccs1)NCc1ccccc1 | 9.7% (active) |
| Cc1nnc(SCC(=O)NNC(=O)c2ccc(Cl)cc2)n1CC1CCCO1 (configuration not stated) | -0.27% |
| CN(C)CCNC(=O)Cc1ccc([N+](=O)[O-])cc1 | 0.61% |
| CCOC(=O)C1=C(O)CSC1=Nc1cccc(Cl)c1 | -2.26% |
| COc1ccc(C(C)NC(=O)C23CC4CC(CC(C4)C2)C3)cc1 (configuration not stated) | 0.59% |
| O=S(=O)(NCc1ccccc1Br)c1ccccc1Br | 14% (active) |
| COc1ccc(N2c3ccccc3CN(Cc3ccccc3)[C@@H](C)[C@H]2Cc2ccc(-c3ccccc3)cc2)cc1 | -1.66% |

| Compound | activation |
| --- | --- |
| COc1ccc(-c2oc3ncn(Cc4ccco4)c(=N)c3c2-c2ccc(OC)cc2)cc1 | 11.8% (active) |
| COc1ccccc1C(=O)NC(=S)Nc1ccccc1N1CCCCC1 | 1.44% |
| Cn1cc(CN2CCC(C(O)CCc3ccccc3)CC2)c(-c2ccccc2F)n1 (configuration not stated) | -1.93% |
| O=C(c1cc(S(=O)(=O)N2CCOCC2)ccc1Cl)N1CCOCC1 | 2.72% |
| COc1cc(N2C(=O)CC3(CCCC3)CC2=O)cc(OC)c1OC | 11.7% (active) |
| O=C(COC(=O)c1ccc2ncsc2c1)Nc1ccc(Cl)cc1 | 1.52% |
| CCOCC(=O)Nc1sc2c(c1C(=O)OCC)CCCC2 | 2.19% |
| COc1ccc(S(=O)(=O)N(CC(=O)N/N=C/c2ccccc2C(=O)O)c2ccccc2OC)cc1 | -0.82% |
| CCC(=O)c1c(CC)c2n3c1=CC[C@H]3CC(Br)C=2 (some centres not stated) | -0.76% |
| COc1cc(NS(=O)(=O)c2ccc(NC(=O)CN3C(=O)c4ccccc4C3=O)cc2)ncn1 | 0.85% |
| Brc1ccc(/C=N/N2CCN(C3c4ccccc4-c4ccccc43)CC2)s1 | 19.4% (active) |
| CCOc1ccc(NC(=O)CSc2nc3ccccc3c(=O)n2Cc2cccs2)cc1 | 0.62% |
| CCC(C)NCCOCCOc1ccc(Br)cc1C (configuration not stated) | 4.02% |
| COc1ccc(Cn2ccc3ccc(-c4ccc5ccn(Cc6ccccc6C)c5c4)cc32)cc1 | 2.53% |
| C=CCOc1ccc(/C=C2\SC(=S)N(CCC(=O)O)C2=O)cc1 | 0.39% |
| C/C(=C\C(=O)c1ccccc1)Nc1cccc(O)c1 | -1.23% |
| CCCNC(=O)C(=O)Nc1cc2c3c(c1)CCC(=O)N3CCC2 | 0.51% |
| O=C(COc1ccc(Cl)cc1Cl)NCCCNC(=O)c1cnccn1 | 1.09% |
| COc1cccc2cc(/C(C)=N/NC(=O)c3ccco3)oc12 | 1.86% |

From PubChem BioAssay AID1117267 (The Scripps Research Institute Molecular Screening Center, 2014)
